# Screens as filed in PubChem.
# A selection: hits, their analogues and other compounds. The true share with any hit is near 3.6%.
# Pf apPOL inh: Pf-apPOL DNA polymerase inhibition; inhibition, % at 10 µM; Recombinant Pf-apPOL, molecular beacon fluorescence, 1.5 h; 0.25% of 210,000 active; AID 1794808
# mHTT-CaM PPI inh: inhibitors of human mutant huntingtin-calmodulin interaction; AlphaScreen His-mHTT/GST-CaM binding, luminescence; inhibition, % at 15 µM; 3.6% of 190,000 active; AID 1671202;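 note: 0% = both proteins with DMSO and 100% = one protein alone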
# * hit, by the source's call; . = not tested or not shown; ! = a repeat was not active. Cut-off read from the data, not from the text of the source: active = inhibition above about 50%; inactive = the rest.
SMILES,Pf apPOL inh,mHTT-CaM PPI inh
CCC(=O)N(C)CC(=O)N1N=C(c2cccs2)CC1c1ccccc1 (stereo not drawn),-5.5,7.2
COc1ccccc1-c1nnc(-c2ccco2)o1,6.3,-0.6
O=C(c1nn2c(c1Cl)NC(c1ccccc1)CC2C(F)(F)F)N1CCCCCC1 (stereo not drawn),-1.5,50.0
COc1cccc(NC(=O)CSc2nnc3ccccn23)c1,3.6,-8.0
COc1ccc(C2Oc3c(OC)cccc3C3CC(c4cccs4)=NN32)cc1 (stereo not drawn),-15.3,50.0*
CCCCOc1ccc(-c2[nH]ncc2Oc2ccccc2)c(O)c1,-9.9,93.0*
O=C(Nc1ccc(OC(F)(F)F)cc1)c1cn2c(n1)CCCC2,-18.2,10.5
O=C(c1ccc2c(c1)C1C=CCC1C(c1ccc([N+](=O)[O-])cc1)N2)N1CCCC1 (stereo not drawn),-16.8,48.1
Cc1cccc(C(=O)N2CCC(=O)N([C@H](COCc3cccc(C(F)(F)F)c3)Cc3ccccc3)CC2)c1,-6.8,99.3*
O=[N+]([O-])c1ccc(NN=C2CCCCCC2c2ccccc2)c([N+](=O)[O-])c1 (stereo not drawn),-2.9,.
O=C(CSc1nc2ccccc2s1)NCc1nc(-c2ccccc2)no1,-7.0,-15.3
COC(=O)C(C)Oc1ccc2c(c1)OC(=CC=Cc1ccccc1OC)C2=O (stereo not drawn),-0.8,-3.7
CN(C(=O)c1nn2c(c1Cl)NC(c1cccs1)CC2C(F)(F)F)C1CCCCC1 (stereo not drawn),3.7,77.0*
Cc1ccc(C2C(=C(O)c3ccc(OC(C)C)cc3)C(=O)C(=O)N2Cc2cccnc2)o1 (stereo not drawn),-8.1,11.8
Cc1cccc(CNC(=O)C2(C)Oc3cccnc3NC2=O)c1 (stereo not drawn),-6.8,-8.2
O=C(CC1CCN(C(=O)c2ccccc2)CC1)NCCN1CCC(Cc2ccccc2)CC1,-3.5,16.4
O=C(CSC1CCCC1)N1CCN(c2ccc(-c3ccccn3)nn2)CC1,-7.2,100.1*
COc1cccc2c(SCC(=O)NCc3ccco3)nccc12,6.2,2.9
O=C(NCCOc1ccc(-c2ccccn2)nn1)c1cccs1,-14.8,100.3*
CCN(CC)C(=O)CC1CCN(c2ccnc(OC)n2)CC1,-0.2,-3.9
COc1ccc(-c2cn3ccn(-c4cc(C)cc(C)c4)c(=O)c3n2)cc1OC,3.5,-4.7
Cc1nn(C(=O)COc2ccccc2)c(C)c1Sc1ccc(Cl)cc1,6.8,6.0
Cc1ccccc1-n1nc2c(c1NC(=O)c1cccc(C(F)(F)F)c1)CSC2,-8.7,100.0*
Brc1ccc(-c2cc3n(c2)CCn2cccc2-3)cc1,-8.6,84.0*
CC1(C)OC(=O)C(=Cc2ccc(-c3ccccc3[N+](=O)[O-])o2)C(=O)O1,5.2,1.0
SMILES,Pf apPOL inh,mHTT-CaM PPI inh
COc1cccc2c1OC(C)(C)N1N=C(c3cccs3)CC21 (stereo not drawn),-25.6,61.0*
Nc1nc2ccccc2n1CCOc1ccc(Cl)cc1,-2.2,43.0
COc1ccc(NC(=O)C2CC(c3cc(OC)c(OC)c(OC)c3)=NO2)cc1OC (stereo not drawn),-4.6,45.9
C=CCOc1ccccc1CNc1cc(OC)ccc1OC,12.4,66.8*
Cc1nc2c(C(=O)O)c[nH]n2c(=O)c1Cc1ccc(Cl)cc1,35.0,-4.0
COc1ccccc1N1C(=O)c2ccc(Oc3ccccc3)cc2C1=O,-2.1,-20.0
CCCNC(=O)C1c2ccccc2CC(=O)N1CC (stereo not drawn),1.6,-3.5
CCCCOc1ccc(S(=O)(=O)NCc2ccc3c(c2)OCO3)cc1,-18.4,-0.6
COc1ccc(NC(=O)C2CC(=O)NC(=Nc3ccc(C)c(C)c3)S2)cc1 (stereo not drawn),-6.1,2.3
Cc1cccc(OCc2nc(C(=O)N3CCN(C)CC3)cs2)c1,1.2,8.2
COc1cccc(C2C3CN(Cc4ccccc4)CC=C3C(C(=O)O)=C(N)C2(C#N)C#N)c1 (stereo not drawn),93.7*,47.0
O=C(NCCc1ccco1)C1CCCN(c2nn3c(=O)c4c(nc3s2)CCCC4)C1 (stereo not drawn),1.8,-0.9
CC(C(=O)N1CCCCCC1)N(c1ccccc1)S(C)(=O)=O (stereo not drawn),-9.9,-5.5
CC(C)CNC(=O)c1ccc(-c2ccc(F)cc2)nc1,-4.4,-8.7
Cc1nc2ccc3nc(NC(=O)c4ccccc4[N+](=O)[O-])sc3c2s1,2.9,29.9
C=CCc1cccc(C=NNC(N)=S)c1O,55.5*,94.4*
Cc1ccc(C(=O)N2CCCN(C3CCN(CC4CC4)C3=O)CC2)s1 (stereo not drawn),4.8,11.8
COc1ccccc1CN=Cc1[nH]c2ccc(Br)c(Cl)c2c1O,-9.3,71.0*
Cc1cccc(C)c1N=Cc1[nH]c2ccc(Br)c(Cl)c2c1O,-100.4,12.0
CC1CN(C(=O)Nc2ccccc2Cl)c2ccccc2O1 (stereo not drawn),-6.6,-39.5
Cn1ccc2c(-c3ccc(F)nc3)cc3c(c21)C1CCC3C1 (stereo not drawn),5.0,28.0
FC(F)(F)c1nc2cc3c(cc2n1Cc1ccc(Br)cc1)OCCO3,-3.6,-17.3
CS(=O)(=O)N1CC(C(=O)Nc2ccc3c(c2)OCCO3)C2(CCCCC2)C1 (stereo not drawn),5.2,11.5
O=C(C(c1ccccc1)c1ccccc1)N1CCN(c2ccc([N+](=O)[O-])cc2)CC1,-8.3,3.1
O=C(c1nn2c(c1Cl)NC(c1ccccc1)CC2C(F)(F)F)N1CCCCC1 (stereo not drawn),-0.9,14.0
SMILES,Pf apPOL inh,mHTT-CaM PPI inh
Cc1ccccc1N=C1Nc2cc(Cl)c(Cl)cc2N[C@]12C[C@H]1CCCC(=O)N3CC[C@@H](C2)[C@@H]13,-7.6,85.7*
COc1ccc2[nH]cc(CCNC(=O)CC3CCN(C(=O)C4CCCCC4)CC3)c2c1,-6.4,9.5
Cc1oc(C(C)C)nc1C(=O)Nc1cc(F)ccc1Cl,-1.4,-28.7
CCCNC(=O)N1CCC(c2cnn(-c3ccccc3)c2)CC1,-4.7,-13.2
CCOc1c(Br)cc(/C=C2/C=C(c3ccc(OC)cc3)OC2=O)cc1OC,-4.7,1.0
CCC1=NN(C(=O)c2ccc(Br)cc2)C(O)(c2ccc(OC)cc2)C1 (stereo not drawn),-1.2,59.0*
COc1ccc(C(=O)Nc2nc3ccc(C)cc3s2)cc1OC,1.7,51.0*!
CNc1cc(Nc2cccc(C)c2)c2c3c(onc13)-c1ccccc1C2=O,0.8,89.0*
O=C(Nc1ccccc1Cl)C1CCCN(C(=O)c2cccc(C(F)(F)F)c2)C1 (stereo not drawn),-10.4,33.2
O=C1NC(c2ccccc2)=NC1=Cc1ccccc1,2.9,.
C=CCOc1ccccc1CN1CCN(c2ccccn2)CC1,-5.5,-3.6
COc1cccc(C2N(c3ccc(Cl)c(Cl)c3)C(=O)C3CCCN32)c1 (stereo not drawn),-4.4,98.7*
COc1ccccc1CN1CCc2nc(Nc3ccc4c(c3)OCCO4)ncc2C1,-2.9,32.9
Cc1c(Cl)c(C)c([N+](=O)[O-])c(O)c1C=Nc1cccc(O)c1,1.3,76.0*
Cc1ccc(Nc2nc(-c3ccccc3)cs2)cc1,-8.8,64.0*
CCOc1cc(/C=C2\C(=O)NN(c3ccc(C)c(Cl)c3)C2=O)cc(Cl)c1OCC,-11.3,41.0
Cc1ccccc1-n1nc2c(c1NC(=O)c1ccccc1C(F)(F)F)CSC2,-10.6,31.0
